Hits are enriched below; roughly 19% of the tested compounds scored in any of these assays.
HT1080-NT tox – kills 2HG-producing HT-1080-NT fibrosarcoma cells. HT-1080-NT fibrosarcoma viability, CellTiter-Glo ATP luminescence, 48 h. Potency, µM (titrated, usually from 46.1 µM), without a hit: top-dose activity, negative = less viability, usual class: cytotoxic. 360,000 tested, 1.6% active;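 further: NT is the 2HG producing partner of a matched IDH1 knockdown line; 0% = DMSO-treated cells and -100% = media-only wells without cells; nearly all actives have a fitted effect of over 55% in size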
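A 48-hour cytotoxicity screen used HT-1080-NT cells plated 2 hours before compound delivery. ATP-based CellTiter-Glo luminescence measured viability, normalized to DMSO and no-cell controls.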
DT40 TDP1 CPT – DT40-hTDP1 cell growth loss with CPT. chicken DT40 Tdp1-/-;hTDP1 cells + 20 nM CPT, ATP luminescence, 48 h. Potency, µM (titrated, usually from 46.2 µM), for the others: at the highest dose activity change, negative = growth inhibition, usual class: inhibitors. 420,000 tested, 12% active; further: nearly all actives have a fitted effect of over 55% in size
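Chicken DT40 Tdp1-/- cells complemented with human TDP1, 400 cells/well, exposed to compounds plus 20 nM camptothecin for at least 48 h at 37 C; viability read as ATP content by CellTiter-Glo luminescence.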
HT1080 IDH1KD tx – kills HT-1080 cells with IDH1 knockdown; HT-1080 IDH1 knockdown viability, ATP luminescence, 48 h; Potency, µM (highest dose often 46.1 µM), for inactives: top-dose activity, negative = toxicity, most hits filed as cytotoxic; 360,000 tested, 2% active; AID 686971;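 further: 0% = DMSO wells and -100% = cell-free medium wells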
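Cytotoxicity counter-line: IDH1KD HT-1080, 48 h, CellTiter-Glo. Curves classed by r2, magnitude and activity.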
KB-V1 MDR tox – kills drug-selected multidrug resistant KB-V1 cells; KB-V1 MDR cells viability, CellTiter-Glo, 72 h; Potency, µM (titrated, usually from 46.1 µM), most hits filed as cytotoxic; 400,000 tested, 3.4% active; AID 1347076; further: nearly all actives have a fitted effect of over 60% in size
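Cytotoxicity toward P-gp-expressing KB-V1 cells was determined as loss of CellTiter-Glo luminescence after 72 h at 37 degrees C. Compounds were tested in quantitative HTS format across a concentration range, with curves fitted to normalized data.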
KB-3-1 cytotox – kills parental KB-3-1 adenocarcinoma cells. KB-3-1 viability, CellTiter-Glo ATP luminescence, 72 h. Potency, µM (series often up to 46.1 µM), actives largely listed as cytotoxic. 400,000 tested, 1.4% active. AID 1347075; further: nearly all actives have a fitted effect of over 60% in size
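72 h, 37 °C compound treatment of KB-3-1 parental cells; CellTiter-Glo added, 10 min, luminescence read. Data corrected against DMSO-only plates and normalized before curve fitting.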
DT40 TDP1 no CPT – qHTS for Inhibitors of human tyrosyl-DNA phosphodiesterase 1 (TDP1): qHTS in cells in absence of CPT | Potency, µM (series often up to 46.2 µM), without a hit: top-dose activity change, negative = growth inhibition, hits mostly inhibitors | 420,000 tested, 15% active | DT40 Tdp1-/- hTDP1 cells, no CPT, ATP luminescence, 48 h | AID 686978, 2013; further: nearly all actives have a fitted effect of over 55% in size
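Camptothecin absent (DMSO only). Human TDP1-complemented DT40 knockout cells, 400 cells/well, 37 °C for minimum 48 hr; ATP measured via CellTiter-Glo, 30 min dark incubation, luminescence.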
Active calls of the source: *; i = inactive; ? = inconclusive; · = no result shown; ! = a repeat was not active. The call rests on the fitted dose curve; in most records, active means well fitted curve in the direction sought with a large enough effect; inconclusive means small, poorly fitted or top-dose-only effect, or another doubt; inactive means no such curve, though single readings can be large; an effect the other way counts as inactive or inconclusive. Unless noted, on the % scale 0 is the no-effect control and ±100 the full control effect; potency means the concentration at half of the fitted maximal effect.

SMILES | HT1080-NT tox | DT40 TDP1 CPT | HT1080 IDH1KD tx | KB-V1 MDR tox | KB-3-1 cytotox | DT40 TDP1 no CPT
COc1ccccc1-c1c(C)c(C)nc(N)c1C#N | 2% | 3% | -1% | i | i | -8%
COC(=O)CSc1nc2cc(C)ccc2cc1C#N | ? | 18µM* | 9% | i | i | 16µM*
COc1ccc(S(=O)(=O)c2c(SC)nn(CC(=O)Nc3ccc(C)c(Cl)c3)c2N)cc1 | · | 26µM* | · | i | i | 26µM*
S=C(N/N=C/c1ccccc1Cl)Nc1ccccc1 | 14µM* | 16µM* | 4µM* | i | i | ?
O=[N+]([O-])c1ccc(Sc2ccncn2)c([N+](=O)[O-])c1 | 18µM* | 1µM* | 15µM* | ? | 12µM* | 0.65µM*
COc1cc(N(C)C)c(OC)cc1/C=C/c1ccnc2ccccc12 | · | 10µM* | · | i | i | 10µM*
COc1ccc(SC[C@H](C)CN2CC[C@H](NC(=O)OCc3ccccc3)CCC2=O)cc1 | -1% | ? | -15% | 12µM*! | 15µM*! | 23µM*
Cc1nc2c3c(sc2c(=O)[nH]1)NC(=O)CC3c1ccccc1Cl (stereo not drawn) | 2% | -7% | 1% | i | i | ?
COC(=O)/C=C1\OCc2cc(OC)c(OC)cc21 | ? | 9% | 20% | i | i | -2%
CCc1ccc(C(=O)NC(=S)Nc2ccc3c(c2)OCCO3)cc1 | -25% | ? | -4% | i | i | ?
CCC(=O)NC(=S)NNC(=O)c1ccc([N+](=O)[O-])cc1 | -12% | ? | -21% | i | i | 18µM*
CC1=C(C(=O)Nc2ccccc2)C(c2ccccc2C)n2ncc(C(=O)Nc3ccccc3)c2N1 (stereo not drawn) | · | ? | · | · | · | -74%
Cn1cc(CNCc2ccc(-n3cccn3)cc2)c(-c2ccccc2F)n1 | -1% | ? | -29% | ? | i | 21µM*
CCOc1ccccc1C=C1SC(=S)N(CC)C1=O | 12% | -5% | 19% | i | i | -19%
Cc1nn(CCC(=O)Nc2ccc(Cl)cc2)c(C)c1S(=O)(=O)N1CCCCC1 | · | 21µM* | · | · | · | 15µM*
Cc1oc2ncn(CC(C)C)c(=O)c2c1C(=O)NCCCN(C)Cc1ccccc1 | · | -9% | · | i | i | -28%
C=CCn1c(NC(=O)c2ccc(C)cc2)nc2ccccc21 | 2% | ? | 5% | i | i | ?
Cc1c(-c2ccc(Cl)cc2)c(=O)oc2c(CN3CCN(C)CC3)c(O)ccc12 | · | ? | · | i | i | 23µM*
c1ccc(Cc2c(C3CCCCC3)nc3c4ccccc4ccn23)cc1 | -3% | ? | 4% | i | ? | 12µM*
COc1ccccc1-c1cncnc1NCc1cccc(C)c1 | · | ? | · | · | · | 21µM*
Cc1ccc(C(OCC(O)CNCc2ccc(F)cc2)c2ccccc2)cc1 (stereo not drawn) | -23% | 15µM* | -15% | i | ? | 16µM*
CCOc1ccccc1C(=O)NCC(=O)N(C)CC(=O)Nc1ccc(N2CCOCC2)cc1 | 10% | 0% | 11% | i | i | 1%
O=C(Cn1c(=O)n(Cc2ccco2)c(=O)c2ccc(C(=O)NC3CCCC3)cc21)Nc1ccc(F)cc1 | · | -27% | · | i | i | -17%
CCOC(=O)C1CCN(c2cc3c(cc2NC(=O)c2ccccc2F)n(C)c(=O)n3C)CC1 | 26% | -24% | 11% | i | i | -15%
Cc1nc(-c2ccc(C(=O)Nc3cc(S(N)(=O)=O)ccc3C)cc2)cs1 | 0% | -22% | -4% | i | i | ?
SMILES | HT1080-NT tox | DT40 TDP1 CPT | HT1080 IDH1KD tx | KB-V1 MDR tox | KB-3-1 cytotox | DT40 TDP1 no CPT
COc1cccc(NC(=O)C2CCN(c3nn4cc(-c5ccc(F)cc5)nc4s3)CC2)c1 | · | 13µM* | · | i | i | ?
CC(O)(c1ccc(F)c(F)c1)c1nc(-c2cc3ccccc3o2)cs1 (stereo not drawn) | ? | ? | ? | i | i | 15µM*
COCCSc1nnc(NC(=O)Cc2ccccc2OC)s1 | 14% | -13% | 17% | 18µM* | i | 6%
CC1(C)CC(=O)C=C(NCCc2ccccc2)C1 | 23% | 17% | 9% | i | i | -16%
O=C1CSC(=S)N1Cc1cccnc1 | ? | 4.6µM* | ? | 2.9µM* | 4.6µM* | 4.6µM*
Cc1cc(/C=C2\SC(=Nc3ccc(F)cc3)NC2=O)c(C)n1-c1ccc(S(N)(=O)=O)cc1 | 6.5µM* | 5.2µM* | 5.2µM* | i | 6.5µM* | 5.2µM*
Cc1ccc2c(=O)c(C(=O)c3ccccc3)cn(CC(=O)NCc3ccccc3)c2n1 | · | ? | · | i | i | ?
CC(=O)c1ccc(NC(=O)CN(C)S(=O)(=O)c2cnc[nH]2)cc1 | · | -3% | · | i | i | 1%
Cc1ccc(S(=O)(=O)N(C)CCCC(=O)NCc2ccc3c(c2)OCO3)cc1 | 2% | -15% | 1% | i | i | 23µM*
O=C1N=C(N2CCCC2C(=O)O)S/C1=C\c1ccco1 (stereo not drawn) | -3% | 8.2µM* | -12% | i | i | 18µM*
CC(=O)Nc1ccc2c(c1)C(N1CC3CCC(CC3)C1)c1ccccc1-2 (stereo not drawn) | -20% | ? | ? | i | ? | -21%
COc1cc(OC)cc(C(=O)Oc2c(CN3CCOCC3)cc(Cl)c3cccnc23)c1 | ? | ? | -26% | ? | i | ?
CC(=O)N1Cc2cc(C(=O)NCC(F)(F)F)nc(-c3cccc(-c4cc5ccccc5o4)c3)c2[C@H]1CCO | 3% | ? | 14% | ? | ? | -30%
Cc1cc(C)cc(C(=O)NN2CCN(C)CC2)c1 | 14% | ? | 21% | i | i | ?
CC(=NNc1nc2ccccc2o1)c1cc2ccccc2cn1 | ? | 0.13µM* | ? | ? | ? | 0.13µM*
COc1ccc(S(=O)(=O)Nc2ccc(F)c(F)c2)cc1C(=O)N1CCOCC1 | 8% | -2% | -1% | i | i | 0%
CCN(CC)CCNC(Cc1ccccc1)c1cccc(OC)c1 (stereo not drawn) | -9% | ? | -6% | 23µM* | i | ?

Compound activity (PubChem)
